# Measured values reported in ChEMBL document CHEMBL1961873, “Compounds: GSK PKIS; Assays: Nanosyn kinase panel” (2012).
# Target: T1, Tyrosine-protein kinase ITK/TSK (Homo sapiens) (UniProt Q08881)
# T1 sequence (whole entry): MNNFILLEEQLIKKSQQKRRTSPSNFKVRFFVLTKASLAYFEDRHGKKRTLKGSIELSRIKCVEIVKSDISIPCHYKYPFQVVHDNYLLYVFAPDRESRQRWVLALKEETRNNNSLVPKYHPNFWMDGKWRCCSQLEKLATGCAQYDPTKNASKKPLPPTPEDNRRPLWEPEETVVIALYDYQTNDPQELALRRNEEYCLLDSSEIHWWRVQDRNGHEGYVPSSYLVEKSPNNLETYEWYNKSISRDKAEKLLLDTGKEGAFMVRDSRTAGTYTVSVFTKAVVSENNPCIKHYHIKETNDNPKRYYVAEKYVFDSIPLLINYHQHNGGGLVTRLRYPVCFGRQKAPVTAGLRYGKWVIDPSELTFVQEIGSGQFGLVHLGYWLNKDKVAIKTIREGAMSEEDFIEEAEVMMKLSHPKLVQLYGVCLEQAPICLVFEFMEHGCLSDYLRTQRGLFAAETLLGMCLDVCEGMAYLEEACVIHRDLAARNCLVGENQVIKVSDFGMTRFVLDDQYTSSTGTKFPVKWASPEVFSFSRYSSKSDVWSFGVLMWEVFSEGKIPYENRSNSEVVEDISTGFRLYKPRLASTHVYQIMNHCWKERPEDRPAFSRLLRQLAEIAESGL
# Settings: at 1 µM
# 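Further: values are mean percent inhibition of ITK from the GSK PKIS screen.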
row,SMILES,inhibition [%]
1,CCN(CC)Cc1ccc(Nc2nccc(-c3cnn4ncccc34)n2)cc1,-0.21
2,CCC(=O)Nc1ccc(C)c(-c2ccc(C(=O)NCC3CC3)cc2)c1,-0.1
3,COc1cc(C)c(N(C)C(=O)CN(C)C)cc1Nc1nc(Nc2cccc(F)c2C(N)=O)c2cc[nH]c2n1,-1.94
4,CCc1cccc(CC)c1/C=C/c1cncc(C(=O)NC)c1,2.29
5,COc1ccc2cc(-c3c(-c4ccncc4)nc(-c4ccc(S(C)(=O)=O)cc4C)n3C)ccc2c1,1.36
6,Cc1nnc(-c2ccc(C)c(-c3ccc(C(=O)NCc4ccc(Cl)cc4)cc3)c2)o1,-2.86
7,COc1cc(Nc2ncc(-c3ccccc3)o2)cc(OC)c1OC,2.92
8,NCc1ccc(-n2c(-c3nonc3N)nc3cnccc32)cc1,2.4
9,COc1cc2ncn(-c3cc(OCCc4ccccc4)c(C(N)=O)s3)c2cc1OC,2.27
10,O=C(Nc1ccc(Oc2ccc3[nH]c(NC(=O)c4ccccc4)nc3c2)cc1)Nc1cc(C(F)(F)F)ccc1F,2.09
11,O=C1Nc2ccc(I)cc2C1=Cc1cc(Br)c(O)c(Br)c1,1.44
12,C[C@@H](Oc1cc(-n2cnc3ccc(OCC4CCN(C)CC4)cc32)sc1C(N)=O)c1ccccc1Cl,3.2
13,CN(C)CCOc1ccc(-c2cc(-c3ccc4c(c3)CCC4=NO)c(-c3ccncc3)o2)cc1,0.28
14,O=C1NC(=O)C(c2cccc(Cl)c2)=C1Nc1ccc(Cl)c(C(=O)O)c1,0.9
15,NS(=O)(=O)c1ccc(N/N=C2\C(=O)Nc3ccc(C(=O)NCCCn4ccnc4)cc32)cc1,3.12
16,COc1cc(Nc2ncc3c(C)nc(-c4cccc(C(F)(F)F)c4)n3n2)cc(OC)c1OC,13.5
